Measured values from PubChem BioAssay (Tox21).
A number with no mark means an inactive call. Inconclusive results are not listed. A call without a number means that no potency is given here. Activity calls are given as the source filed them. Unless noted, the call rests on the fitted dose curve.

Tests used:
[1] = Nuclear factor erythroid 2-related factor 2/antioxidant responsive element (Nrf2/ARE) small molecule agonists: qHTS cell viability counter screen in human keratinocytes (AID 1919968; active means well fitted curve in the direction sought with a large enough effect in the repeat runs; an effect the other way counts as inactive or inconclusive; further: nearly all actives have a fitted effect of over 55% in size; further: potency means the concentration at half of the fitted maximal effect)
Outline: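 Stably transfected HaCaT (KeratinoSens), 1,500/well. Test agents in DMSO were applied for 23 h, 37 C/5% CO2. CellTiter-Fluor was incubated 1 h before the fluorescence read.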

[2] = Nuclear factor erythroid 2-related factor 2/antioxidant responsive element (Nrf2/ARE) small molecule agonists: luciferase reporter gene qHTS assay in human keratinocytes (AID 1919969); further: nearly all actives have a fitted effect of over 35% in size; further: potency means the concentration at half of the fitted maximal effect
[3] = molecular target: Gonadotropin-releasing hormone receptor (Homo sapiens) (UniProt P30968); experiment: Human gonadotropin-releasing hormone receptor (GnRHR) small molecule agonists, calcium flux assay in GnRHR-HEK293 cells (AID 1920063); further: nearly all actives have a fitted effect of over 35% in size; further: potency means the concentration at half of the fitted maximal effect
Outline: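 Stable human GnRHR HEK293 line. 18 h plating, then calcium dye for 1 h at 37 C. Agonist-mode compound addition from DMSO stocks; fluorescence monitored 3 min.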

[4] = molecular target: KiSS-1 receptor (Homo sapiens) (UniProt Q969F8); experiment: Human kisspeptin (KISS1R) small molecule agonists, calcium flux assay in KISS1R-HEK293 cells (AID 1920064; active means well fitted curve in the direction sought with a large enough effect in the repeat runs; an effect the other way counts as inactive or inconclusive; further: potency means the concentration at half of the fitted maximal effect)
Outline: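 After overnight (18 h) culture at 37 C/5% CO2, human KISS1R-HEK293 cells received calcium dye for 1 h, then test compound; emission at 540 nm (excitation 480 nm) was tracked for 3 min.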

[5] = G protein-coupled receptor (GPCR) small molecule agonists, calcium flux assay: HEK293 wild type cell line counter screen (AID 1920065)
Outline: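 Following 18 h incubation at 37 C/5% CO2, plates got calcium dye for 1 h; compounds, ATP or DMSO were then pinned in and fluorescence followed kinetically (480/540 nm).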

[6] = molecular target: 5-hydroxytryptamine receptor 2A (Homo sapiens) (UniProt P28223); experiment: 5-hydroxytryptamine receptor 2A (HTR2A) small molecule antagonists, cell-based qHTS assay (AID 1963586); further: nearly all actives have a fitted effect of over 45% in size; further: potency means the concentration at half of the fitted maximal effect
Outline: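 CHO cells stably expressing human HTR2A were plated for 18 h at 37 C, then loaded with calcium dye for 1 h. Compounds were preincubated 5 min at room temperature before DOI (4 nM solution) was added. Kinetic fluorescence was read for 3 min.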

[7] = molecular target: 5-hydroxytryptamine receptor 2A (Homo sapiens) (UniProt P28223); experiment: 5-hydroxytryptamine receptor 2A (HTR2A) small molecule agonists, cell-based qHTS assay (AID 1963587); further: nearly all actives have a fitted effect of over 30% in size; further: potency means the concentration at half of the fitted maximal effect
Outline: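 CHO cells stably expressing human HTR2A, plated 18 h, loaded with calcium dye 1 h at 37 C. Agonist mode: compounds added and intracellular calcium fluorescence recorded kinetically for 2 min at 1 sec intervals.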

[8] = molecular target: Muscarinic acetylcholine receptor M1 (Homo sapiens) (UniProt P11229); experiment: Cholinergic receptor muscarinic 1 (CHRM1) small molecule antagonists, cell-based qHTS assay (AID 1963588); further: nearly all actives have a fitted effect of over 40% in size; further: potency means the concentration at half of the fitted maximal effect
Outline: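 Compounds were tested at 15 concentrations in three independent runs. Dye-loaded CHRM1-CHO cells were exposed 5 min at room temperature before stimulation by acetylcholine added at 50nM. Intracellular calcium was read kinetically on FDSS for 3 min.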

[9] = molecular target: Muscarinic acetylcholine receptor M1 (Homo sapiens) (UniProt P11229); experiment: Cholinergic receptor muscarinic 1 (CHRM1) small molecule agonists, cell-based qHTS assay (AID 1963589); further: nearly all actives have a fitted effect of over 35% in size; further: potency means the concentration at half of the fitted maximal effect
Outline: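 Kinetic fluorescence (1 s intervals) of calcium-sensitive dye in human M1 CHO cells after compound addition; cells pre-incubated 18 h at 37 C/5% CO2 and dye-loaded 1 h.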

[10] = cAMP Responsive Elements (CRE) small molecule antagonists, cell-based qHTS assay (AID 1963591; active means well fitted inhibition curve with a large enough effect in the signal ratio in the repeat runs, not every such curve was filed as active; the % refers to the signal ratio)
Outline: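 Reporter line CRE-bla HEK 293T in dialyzed-FBS DMEM; cells preincubated 18 h, treated 3 h with compound plus NKH477 (0.25 uM final); LiveBLAzer FRET, 2 h RT.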

[11] = molecular target: Beta-2 adrenergic receptor (Homo sapiens) (UniProt P07550); experiment: Adrenergic beta2 receptor (ADRB2) small molecule antagonists, cell-based qHTS assay (AID 1963592); further: nearly all actives have a fitted effect of over 50% in size; further: potency means the concentration at half of the fitted maximal effect
Outline: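 Assay format: CHO-ADRB2 cells, 18-20hr seeding at 37C/5% CO2, then compound plus 1nM isoproterenol agonist mix for 0.5hr RT. Homogeneous time-resolved fluorescence cAMP detection after 1hr, expressed as 665/615 nm ratio.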

[12] = molecular target: D(2) dopamine receptor (Homo sapiens) (UniProt P14416); experiment: Dopamine D2 receptor (DRD2) small molecule agonists, cell-based qHTS assay (AID 1963594); further: nearly all actives have a fitted effect of over 35% in size
Outline: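 HEK293 cells stably expressing human DRD2, pre-treated with PDE inhibitor Ro20-1724 (0.1 mM final) and compound 10 min at room temperature, then stimulated with NKH477 (200nM […]) for 30 min. cAMP read by HTRF (665/620 nm).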

[13] = p53 small molecule agonists, cell-based qHTS assay with human liver microsomes: qHTS cell viability counter screen (AID 1963579); further: nearly all actives have a fitted effect of over 45% in size; further: potency means the concentration at half of the fitted maximal effect
Outline: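 Metabolic activation used human liver microsomes and NADPH, both 0.5 mg/mL final, over 16 hours at 37 C on p53RE-bla cells (4,000/well). Cytotoxicity measured by CellTiter-Glo luminescence, 30 min at room temperature.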

[14] = p53 small molecule agonists, cell-based qHTS assay with rat liver microsomes: qHTS cell viability counter screen (AID 1963580); further: nearly all actives have a fitted effect of over 45% in size; further: potency means the concentration at half of the fitted maximal effect
Outline: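 After the beta-lactamase ratio was read, CellTiter-Glo was added to the same wells and luminescence measured at 30 min; cells had been treated 16 h at 37 C with compounds, rat liver microsomes and NADPH (0.5 mg/mL final each).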

[15] = p53 small molecule agonists, cell-based qHTS assay: qHTS cell viability counter screen (AID 1963581); further: nearly all actives have a fitted effect of over 45% in size; further: potency means the concentration at half of the fitted maximal effect
Outline: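 qHTS counter screen: 16 h compound exposure at 37 C of p53RE-bla HCT-116 cells (4,000 per well, seeded 5 h prior), cell viability by ATP luminescence.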

[16] = cAMP Responsive Elements (CRE) small molecule agonists, cell-based qHTS assay (AID 1963590)
Outline: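 Test agents in DMSO were incubated 3 h at 37 C/5% CO2 with CRE-bla HEK 293T cells seeded 18 h earlier; LiveBLAzer B/G FRET substrate was added and read after 2 h at room temperature.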

[17] = molecular target: D(2) dopamine receptor (Homo sapiens) (UniProt P14416); experiment: Dopamine D2 receptor (DRD2) small molecule antagonists, cell-based qHTS assay (AID 1963595; active means well fitted inhibition curve with a large enough effect in the signal ratio in the repeat runs, with a control signal flat; the % refers to the signal ratio; further: potency means the concentration at half of the fitted maximal effect)
Outline: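 In this cell-based antagonist screen, compounds act for 10 min at room temperature before a 30 min challenge with 12 nM quinpirole and 200 nM NKH477. cAMP is quantified by HTRF competition in DRD2-HEK293 cells containing 0.1 mM Ro20-1724.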

[18] = p53 small molecule agonists, cell-based qHTS assay with rat liver microsomes (AID 1963578)
Outline: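 Metabolic activation by rat liver microsomes and NADPH, each 0.5 mg/mL final, added right after compounds to p53RE-bla reporter cells (4,000/well, plated 5 h earlier). 16 h at 37 C, then LiveBLAzer substrate for 2 h at room temperature in the dark; fluorescence read-out.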

[19] = molecular target: Beta-2 adrenergic receptor (Homo sapiens) (UniProt P07550); experiment: Adrenergic beta2 receptor (ADRB2) small molecule agonists, cell-based qHTS assay (AID 1963593);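 further: CHO cells stably overexpressing human ADRB2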
Outline: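 CHO cells stably over-expressing ADRB2 were plated overnight at 37C, then dosed with compounds plus a stimulation mix containing 100uM IBMX and 25uM Ro-20-1724 for 0.5hr at room temperature. cAMP was measured by HTRF competition, 1hr.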

[20] = p53 small molecule agonists, cell-based qHTS assay (AID 1963582; active means well fitted activation curve with a large enough effect in the signal ratio in the repeat runs, not every such curve was filed as active; the % refers to the signal ratio)
Outline: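 Measured: fluorescence from cleaved LiveBLAzer substrate. System: p53RE-bla cells, 16 h compound treatment at 37 C, 2 h substrate step at room temperature.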

D(2) dopamine receptor (Homo sapiens), sequence (P14416 whole entry, looked up): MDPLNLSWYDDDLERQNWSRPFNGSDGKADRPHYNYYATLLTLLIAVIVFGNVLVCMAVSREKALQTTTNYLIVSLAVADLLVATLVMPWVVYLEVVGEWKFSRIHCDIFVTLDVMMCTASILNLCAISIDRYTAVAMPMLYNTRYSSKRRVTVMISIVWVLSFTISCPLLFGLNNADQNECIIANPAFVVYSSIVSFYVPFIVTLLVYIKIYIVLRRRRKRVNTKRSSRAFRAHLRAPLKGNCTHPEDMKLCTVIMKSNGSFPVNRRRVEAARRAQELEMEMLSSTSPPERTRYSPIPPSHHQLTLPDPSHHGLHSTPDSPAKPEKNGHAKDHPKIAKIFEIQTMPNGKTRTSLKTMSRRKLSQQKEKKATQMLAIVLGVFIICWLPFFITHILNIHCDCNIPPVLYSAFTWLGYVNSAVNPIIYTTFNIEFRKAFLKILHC
KiSS-1 receptor (Homo sapiens), sequence (Q969F8 whole entry, looked up): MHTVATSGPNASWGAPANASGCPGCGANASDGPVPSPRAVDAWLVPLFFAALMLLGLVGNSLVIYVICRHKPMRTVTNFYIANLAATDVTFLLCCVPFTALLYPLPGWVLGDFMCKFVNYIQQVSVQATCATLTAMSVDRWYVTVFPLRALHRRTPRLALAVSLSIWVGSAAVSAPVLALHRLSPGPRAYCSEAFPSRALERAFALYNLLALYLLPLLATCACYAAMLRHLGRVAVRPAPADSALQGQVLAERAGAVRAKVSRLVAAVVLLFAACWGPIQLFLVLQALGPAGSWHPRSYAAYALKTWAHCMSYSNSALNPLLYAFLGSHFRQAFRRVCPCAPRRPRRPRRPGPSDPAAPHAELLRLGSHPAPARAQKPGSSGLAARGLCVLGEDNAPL
5-hydroxytryptamine receptor 2A (Homo sapiens), sequence (P28223 whole entry, looked up): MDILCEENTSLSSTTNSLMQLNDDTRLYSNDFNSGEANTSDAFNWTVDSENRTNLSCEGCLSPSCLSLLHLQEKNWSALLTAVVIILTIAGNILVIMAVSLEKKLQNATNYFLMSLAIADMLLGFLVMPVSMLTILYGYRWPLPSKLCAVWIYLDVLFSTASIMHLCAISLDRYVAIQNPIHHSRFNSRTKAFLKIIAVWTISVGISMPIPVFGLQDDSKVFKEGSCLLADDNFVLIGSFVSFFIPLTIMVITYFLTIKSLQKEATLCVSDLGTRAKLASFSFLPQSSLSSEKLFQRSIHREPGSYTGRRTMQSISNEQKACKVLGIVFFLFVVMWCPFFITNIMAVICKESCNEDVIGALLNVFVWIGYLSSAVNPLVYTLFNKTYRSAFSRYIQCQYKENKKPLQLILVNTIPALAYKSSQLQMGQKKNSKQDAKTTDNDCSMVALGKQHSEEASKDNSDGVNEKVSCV
Beta-2 adrenergic receptor (Homo sapiens), sequence (P07550 whole entry, looked up): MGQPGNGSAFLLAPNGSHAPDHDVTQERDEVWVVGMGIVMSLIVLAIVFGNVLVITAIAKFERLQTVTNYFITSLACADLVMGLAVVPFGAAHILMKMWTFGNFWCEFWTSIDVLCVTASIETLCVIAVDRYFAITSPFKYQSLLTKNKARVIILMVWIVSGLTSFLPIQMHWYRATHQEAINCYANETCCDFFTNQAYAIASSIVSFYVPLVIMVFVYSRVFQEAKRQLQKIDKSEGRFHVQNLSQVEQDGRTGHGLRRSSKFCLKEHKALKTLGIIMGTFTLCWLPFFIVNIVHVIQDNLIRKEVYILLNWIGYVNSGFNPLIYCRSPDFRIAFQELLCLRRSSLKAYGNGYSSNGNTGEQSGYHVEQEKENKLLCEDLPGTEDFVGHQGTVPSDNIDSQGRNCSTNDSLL
Gonadotropin-releasing hormone receptor (Homo sapiens), sequence (P30968 whole entry, looked up): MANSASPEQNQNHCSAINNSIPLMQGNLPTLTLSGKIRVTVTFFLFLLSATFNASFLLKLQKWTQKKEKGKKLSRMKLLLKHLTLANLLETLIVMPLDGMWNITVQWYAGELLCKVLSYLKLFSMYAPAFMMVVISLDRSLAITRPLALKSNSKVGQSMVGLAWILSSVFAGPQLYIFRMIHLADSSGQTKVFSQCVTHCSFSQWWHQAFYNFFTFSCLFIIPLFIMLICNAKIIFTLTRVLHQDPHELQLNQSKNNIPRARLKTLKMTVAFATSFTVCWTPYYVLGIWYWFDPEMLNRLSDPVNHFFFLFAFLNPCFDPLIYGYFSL
Muscarinic acetylcholine receptor M1 (Homo sapiens), sequence (P11229 whole entry, looked up): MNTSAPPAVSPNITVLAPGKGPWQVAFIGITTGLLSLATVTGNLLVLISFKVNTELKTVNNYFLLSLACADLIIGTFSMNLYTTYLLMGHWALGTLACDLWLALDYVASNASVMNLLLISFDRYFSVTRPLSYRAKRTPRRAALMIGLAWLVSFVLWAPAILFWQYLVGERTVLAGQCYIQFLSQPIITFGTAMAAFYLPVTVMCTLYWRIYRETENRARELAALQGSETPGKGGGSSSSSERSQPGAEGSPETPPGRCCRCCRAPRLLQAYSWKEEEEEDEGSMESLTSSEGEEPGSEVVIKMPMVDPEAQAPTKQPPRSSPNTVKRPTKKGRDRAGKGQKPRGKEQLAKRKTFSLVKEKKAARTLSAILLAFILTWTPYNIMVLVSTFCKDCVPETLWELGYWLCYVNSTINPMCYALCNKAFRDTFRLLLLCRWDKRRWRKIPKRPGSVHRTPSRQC

Compound	Potency [1]	Potency [2]	Potency [3]	Potency [4]	Potency [5]	Potency [6]	Potency [7]	Potency [8]	Potency [9]	Potency [10]	Potency [11]	Potency [12]	Potency [13]	Potency [14]	Potency [15]	Potency [16]	Potency [17]	Potency [18]	Potency [19]	Potency [20]
Cc1[nH]nc2c1N=C(c1ccccc1Cl)c1cc([N+](=O)[O-])ccc1N2	24.3 µM (active)	54.5 µM (active)	inactive	inactive	inactive	inactive	inactive	inactive	inactive	inactive	21.7 µM (active)	inactive								
CC(=O)c1ccc(C)cc1	inactive	inactive	inactive	inactive		inactive	inactive	inactive	inactive	inactive	inactive	inactive	inactive	inactive	inactive	inactive	inactive			
C=CCOC(=O)COCCC(C)C	inactive	inactive	inactive	inactive			inactive	inactive		inactive	inactive	inactive	inactive	inactive	inactive	inactive	inactive			
O=[N+]([O-])c1cc(C2CCCCC2)c(O)c([N+](=O)[O-])c1	19.3 µM (active)	13.6 µM (active)	38.8 µM (active)	inactive		inactive		inactive	inactive				20.4 µM (active)		20.4 µM (active)		inactive	inactive		
O=C(Nc1cccc(C(F)(F)F)c1)c1cc(Br)cc(Br)c1O	7.7 µM (active)	9.69 µM (active)	inactive	inactive		inactive	inactive	inactive	inactive		61.1 µM (active)	inactive	9.13 µM (active)				inactive	inactive		
O=[N+]([O-])c1cccc(Cl)c1Cl	inactive	inactive	inactive	inactive		inactive	inactive	inactive	inactive	inactive	inactive	inactive	inactive	inactive		inactive	inactive		inactive	
CC1=CC(C)C(C=O)C(C)C1 (stereo not given)	inactive	inactive	inactive	inactive		inactive	inactive	inactive	inactive	inactive	inactive	inactive	inactive	inactive		inactive	inactive	inactive	inactive	inactive
O=C(O)CCc1nc(-c2ccccc2)c(-c2ccccc2)o1	inactive	inactive	inactive	inactive	inactive						inactive	inactive					inactive		inactive	
CC(C)c1cccc(C(C)C)c1N1C(=O)c2ccc(O)cc2C1=O	inactive	inactive	inactive	inactive	inactive	inactive	43.6 µM (active)	37.5 µM (active)			inactive	inactive					inactive		inactive	
CCN(CC)c1ccc2c(c1)Oc1cc(N(CC)CC)ccc1C21OC(=O)c2ccccc21	9.44 µM (active)	inactive	19 µM (active)	23.9 µM (active)		inactive		inactive	23.9 µM (active)	inactive			inactive	inactive		inactive	inactive			inactive
CC(C)=CC=O	inactive	inactive	inactive	inactive		inactive		inactive	inactive		inactive	inactive	inactive	inactive	inactive	inactive	inactive		inactive	
Cc1cc(C(C#N)c2ccc(Cl)cc2)c(Cl)cc1NC(=O)c1cc(I)cc(I)c1O (stereo not given)	29.8 µM (active)	inactive	inactive	inactive							inactive	inactive	inactive	inactive	5.61 µM (active)		inactive			
O=C(CCCN1CC=C(n2c(=O)[nH]c3ccccc32)CC1)c1ccc(F)cc1	inactive	inactive	inactive	inactive	inactive							inactive					0.0211 µM (active)			
CCCCCC1Nc2cc(C(F)(F)F)c(S(N)(=O)=O)cc2S(=O)(=O)N1 (stereo not given)	inactive	inactive	inactive	inactive			inactive	inactive	inactive		inactive	inactive	inactive	inactive	inactive		inactive	inactive	inactive	inactive
O=C1NC2CCCCN2C12CCN(CCCN1c3ccccc3CCc3ccc(Cl)cc31)CC2 (stereo not given)	29.8 µM (active)	inactive	inactive	inactive		0.0365 µM (active)	inactive	1.3 µM (active)	inactive			inactive	inactive	inactive	inactive		0.335 µM (active)		inactive	
CC(C)NC[C@@H](O)COc1ccc(CC(N)=O)cc1	inactive	inactive	inactive	inactive	inactive					inactive		inactive				inactive	inactive			inactive
O=C1c2c(O)ccc([N+](=O)[O-])c2C(=O)c2c([N+](=O)[O-])ccc(O)c21	15.2 µM (active)	6.06 µM (active)	17.2 µM (active)	inactive			inactive		inactive				18 µM (active)	20.2 µM (active)	5.71 µM (active)					
